The compounds below were run against Protein kinase C beta type (Homo sapiens) (UniProt P05771). Settings: at 0.1 µM.
Sequence of Protein kinase C beta type (Homo sapiens) (P05771 2-671 limits assumed): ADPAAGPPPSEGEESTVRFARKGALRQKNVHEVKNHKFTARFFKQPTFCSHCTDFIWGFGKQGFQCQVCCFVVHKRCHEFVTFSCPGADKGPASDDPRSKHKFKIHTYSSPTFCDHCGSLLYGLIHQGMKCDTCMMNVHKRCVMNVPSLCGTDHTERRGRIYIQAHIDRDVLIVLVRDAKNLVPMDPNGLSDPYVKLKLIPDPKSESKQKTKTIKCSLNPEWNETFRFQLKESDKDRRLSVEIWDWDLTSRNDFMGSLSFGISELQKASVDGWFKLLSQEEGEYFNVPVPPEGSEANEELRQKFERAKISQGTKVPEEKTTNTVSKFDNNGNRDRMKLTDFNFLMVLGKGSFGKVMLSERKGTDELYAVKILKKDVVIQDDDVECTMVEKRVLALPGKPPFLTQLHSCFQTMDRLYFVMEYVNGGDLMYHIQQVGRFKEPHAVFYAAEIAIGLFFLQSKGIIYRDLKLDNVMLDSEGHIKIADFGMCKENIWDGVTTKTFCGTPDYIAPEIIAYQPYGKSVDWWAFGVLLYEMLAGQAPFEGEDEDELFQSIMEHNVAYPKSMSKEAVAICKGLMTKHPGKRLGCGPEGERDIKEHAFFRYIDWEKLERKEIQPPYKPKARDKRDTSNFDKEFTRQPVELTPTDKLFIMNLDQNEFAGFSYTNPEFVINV
CCCN1CCC=C(c2ccc(Nc3nc(Nc4ccccc4C(N)=O)c4cc[nH]c4n3)c(C)c2)C1 was tested, and the inhibition was -0.14%.
Work on CS(=O)(=O)CCNCc1nc(-c2ccc3ncnc(Nc4ccc(F)c(Cl)c4)c3c2)cs1 yielded an inhibition of 1.56%.
COc1cc2c(cc1Nc1nc(N3CCc4ccccc43)c3cc[nH]c3n1)N(C(=O)CN(C)C)CC2 showed an inhibition of 1.5%.
In the case of COc1cc2ncn(-c3cc(OCc4ccccc4Cl)c(C(N)=O)s3)c2cc1OC, the inhibition is reported as 0.65%.
For CS(=O)(=O)CCNCc1ccc(-c2ccc3ncnc(Nc4ccc(OCc5ccccc5)c(Cl)c4)c3c2)o1, the inhibition was -1.09%.
With Nc1ncnc2occ(-c3ccc(NC(=O)Nc4cccc(C(F)(F)F)c4)cc3)c12 the inhibition was 0.7%.
Work on COc1ccc(-c2ccncc2)cc1C(N)=O yielded an inhibition of -0.74%.
Compound Fc1cccc(COc2ccc(Nc3ncnc4cc(-c5ccc[nH]5)sc34)cc2Cl)c1 has an inhibition of 1.37%.
CCn1c(-c2nonc2N)nc2c(N3CCCC3)nccc21 showed an inhibition of 0.38%.
Cc1nn(C)c2cc(N(C)c3ccnc(Nc4cccc(S(N)(=O)=O)c4)n3)ccc12 was tested, and the inhibition was 1.44%.
CC(=O)Nc1cccc(C#Cc2cncnc2Nc2ccc(OCc3cccc(F)c3)c(Cl)c2)n1 was tested, and the inhibition was 5.03%.
Nc1nc(-c2ccc3c(c2)C(=Cc2cc(Br)c(O)c(Br)c2)C(=O)N3)cs1 gave an inhibition of 0.67%.
With CCN1CCC(CC(=O)Nc2n[nH]c3nc(-c4cccs4)c(Br)cc23)CC1 the inhibition was 2.07%.
Work on COc1ccc2cc(-c3c(-c4ccncc4)nc(-c4ccc([S+](C)[O-])cc4)n3C)ccc2c1 (stereo not given) yielded an inhibition of 0.88%.
Compound NS(=O)(=O)c1ccc(N/N=C2\C(=O)Nc3ccc(C(=O)NCCc4c[nH]cn4)cc32)cc1 has an inhibition of 1.16%.

Source: ChEMBL document CHEMBL1961873, “Compounds: GSK PKIS; Assays: Nanosyn kinase panel” (2012)
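Also: PKC-beta1 splice variant of the enzyme, figure reported as mean inhibition, measured within the GSK PKIS kinase profiling panel.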
